Experimental data reported in the supplement of paper PMC6555819.

What was measured:
Assay in all cases: PBM binding z-score (relative to random genomic background probes); higher = stronger binding; sequences stand for … in GC…GCGATTGACAGCGTAGAATGAAGG
[1] = system: FXR:RXRa (NR concentration 270 nM, RXRa partner concentration 90 nM)
Procedure, shortened: (§1)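 Each nuclear receptor dimer, without ligand, was incubated for 1 h on custom Agilent 4×180K protein-binding microarrays. Binding was detected with antibodies against each partner (one per run), and scanned fluorescence was regression-normalized. The binding z-scores are referenced to random human genomic background probes.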

[2] = system: LXRa:RXRa (NR concentration 270 nM, RXRa partner concentration 90 nM)
Procedure, shortened: as §1

[3] = system: LXRa homodimer (NR concentration 270 nM)
Procedure, shortened: as §1

[4] = system: LXRb:RXRa (NR concentration 270 nM, RXRa partner concentration 90 nM)
Procedure, shortened: as §1

[5] = system: LXRb homodimer (NR concentration 270 nM)
Procedure, shortened: as §1

[6] = system: PPARa:RXRa (NR concentration 270 nM, RXRa partner concentration 90 nM)
Procedure, shortened: as §1

[7] = system: PPARg:RXRa (NR concentration 180 nM, RXRa partner concentration 90 nM)
Procedure, shortened: as §1

[8] = system: PPARg:RXRa 270nM:90nM, anti-RXR (NR concentration 270 nM, RXRa partner concentration 90 nM)
Procedure, shortened: as §1

[9] = system: PPARg:RXRa 30nM:10nM, anti-RXR (NR concentration 30 nM, RXRa partner concentration 10 nM)
Procedure, shortened: as §1

[10] = system: PPARg:RXRa 90nM:30nM, anti-RXR (NR concentration 90 nM, RXRa partner concentration 30 nM)
Procedure, shortened: as §1

| Sequence | PBM binding z-score [1] | PBM binding z-score [2] | PBM binding z-score [3] | PBM binding z-score [4] | PBM binding z-score [5] | PBM binding z-score [6] | PBM binding z-score [7] | PBM binding z-score [8] | PBM binding z-score [9] | PBM binding z-score [10] |
| --- | --- | --- | --- | --- | --- | --- | --- | --- | --- | --- |
| CCTTACGGGTCACTGACAGGTAATAGCATTTGGA | 5.68 | 3.58 | 0.0221 | 3.16 | -0.0553 | 5.08 | 4.51 | 4.42 | 1.29 | 3.12 |
| CGTCCAAGGTCAAGGTCTGTGAAAGAGACTCGAA | 7.12 | 4.99 | 0.422 | 3.92 | 0.346 | 5.39 | 4.93 | 5.76 | 1.41 | 3.96 |
| AGAATGAGGTTATCCGTAGATCAGGGAAGAAAGT | 2.59 | 2.06 | -0.212 | 1.57 | -0.253 | 3.44 | 1.63 | 2.05 | 0.418 | 1.32 |
| ATCTCTAGGTAAAAGTTCAATGAATCCCGAGGAT | 1.81 | 2.65 | 2.7 | 2.03 | 1.14 | 4.88 | 8.83 | 8.49 | 8.81 | 9.69 |
| GGAACGAGGGCAGAGTTGATAGCATCTGTCGACG | -0.283 | -0.148 | -0.653 | -0.244 | -0.788 | 2.39 | 4.04 | 5.15 | 3.38 | 4.85 |
| ATATATAGGTTAGCTGGGGTCATTCAGACTAGGC | 4.53 | 6.18 | 3.51 | 5.39 | 2.03 | 5.2 | 5.62 | 5.43 | 2.62 | 4.79 |
| CCTACTGGGCCACGAAAGGTCACTGATTCAGTGA | 2.97 | 4.41 | 2.54 | 3.75 | -0.0263 | 4.32 | 5.13 | 4.98 | 2.2 | 4.02 |
| GCTTCTAGGTCAGGTTGGTCAGCTAACGGGTACG | 1.94 | 1.19 | -0.092 | 1.17 | 1.34 | 2.57 | 3.16 | 3.17 | 0.647 | 2.22 |
| CTGGAAAGGTCGGTTGAGGTGAGTATACGGATAA | 2.81 | 1.32 | 0.136 | 1.12 | -0.219 | 2.57 | 0.576 | 0.975 | -0.182 | 0.424 |
| CCTCGGAGGATAGAAGGTCAGAGCTGTCCGCTTT | 1 | 1.57 | 0.218 | 1.21 | -0.745 | 1.83 | -0.0434 | 1.26 | -0.528 | 0.571 |
| TCATATAGGGAAAAGGTGAAAGTCGGTGTGGTAA | 1.4 | 1.47 | 0.577 | 1.64 | 0.109 | 4.56 | 7.27 | 7.61 | 6.66 | 8.2 |
| AATACAGGGCCATCGTAGGCCAGAGTACGCACAG | 0.0639 | 0.221 | -0.132 | -0.283 | -0.499 | 0.0726 | 0.954 | -0.0465 | -0.14 | -0.0369 |
| TCTTGTAGATCAATAGATGTTAAGAAAGTGCGCT | 0.0811 | 0.309 | 0.0852 | 0.0203 | -0.00365 | -0.0219 | 0.251 | 1.64 | 3.17 | 2.42 |
| CGAACTAGGCCAAGGACAGTGAATCTCCGCACGC | -0.241 | -0.713 | -0.191 | -0.883 | -0.975 | 1.04 | 1.69 | 1.53 | -0.0892 | 0.672 |
| TCAGACAGGAGAAGGTAACTCAGGTACGCAGTCG | 0.934 | 1.47 | -0.171 | 0.452 | -0.646 | 0.384 | 0.666 | 1.78 | 3.37 | 2.69 |
| CATCAAAGTTCAAGGTAACGTAACAGAAAGCAGC | 6.68 | 5.7 | 3.88 | 3.79 | 2.13 | 4.66 | 3.59 | 4 | 1.71 | 2.82 |
| TCAGACAGGTGAGGGTAACTCAGGTACGCAGTCG | 0.261 | 1.36 | -0.144 | 0.561 | -0.273 | 0.983 | 0.558 | 1.46 | 3.02 | 2.23 |
| CCTCGGAGGACAGCAGGAGGTCAGAGCTGCCAGA | 0.706 | 1.02 | 0.292 | 0.728 | -0.764 | 1.48 | -0.245 | -0.0312 | -1.08 | -0.248 |
| CAAACTAGTTCACGAAAGGTCAAAGTCGAATGAC | 6.34 | 7.45 | 7.18 | 6.48 | 2.77 | 5.65 | 4.37 | 5.37 | 2.24 | 4.32 |
| AGTCACAGTTCACTAGGTAACGTAAGATTCAGCT | 0.936 | 1.66 | 0.659 | 1.19 | 0.166 | 2.84 | 2.96 | 3.17 | 1.06 | 2.12 |
| TAGCCTAGGTTATTGGGCCAGTATAGTACGCATC | -0.0933 | 0.0825 | -0.331 | 0.173 | -0.786 | 1.61 | 1.5 | 1.51 | -0.136 | 0.762 |
| GGAACGAGCGCATTCGAGTTGATAGCATGGCGAT | -1.63 | -0.936 | -0.9 | -1.41 | -1.24 | -1.94 | 0.379 | -1.09 | -0.954 | -1.27 |
| ATCGAAAAGTCGTGAGGTGAGTATACAGAAAGGC | 0.379 | 0.127 | -0.461 | -0.0752 | -0.13 | 0.351 | 0.623 | -0.104 | 0.404 | 0.0436 |
| CGTCCAAGGTCATAGGAGGTCAGTGCAGACAGAT | 7.64 | 7.34 | 5.11 | 6.24 | 1.16 | 5.7 | 5.88 | 5.67 | 2.19 | 4.56 |
